Measurements taken from PubChem BioAssay (NCATS).
Results filed as inconclusive are left out. Entries that show only a call come without a potency. The source made the active and inactive calls. Calls come from the whole dose curve; as a rule, active = well fitted inhibition curve with a large enough effect; inconclusive = small, poorly fitted or top-dose-only effect; inactive = no such curve, though single readings can be large or run the other way.

Biological target: Protein phosphatase 1D (Homo sapiens) (UniProt O15297)
Sequence (O15297 whole entry, looked up): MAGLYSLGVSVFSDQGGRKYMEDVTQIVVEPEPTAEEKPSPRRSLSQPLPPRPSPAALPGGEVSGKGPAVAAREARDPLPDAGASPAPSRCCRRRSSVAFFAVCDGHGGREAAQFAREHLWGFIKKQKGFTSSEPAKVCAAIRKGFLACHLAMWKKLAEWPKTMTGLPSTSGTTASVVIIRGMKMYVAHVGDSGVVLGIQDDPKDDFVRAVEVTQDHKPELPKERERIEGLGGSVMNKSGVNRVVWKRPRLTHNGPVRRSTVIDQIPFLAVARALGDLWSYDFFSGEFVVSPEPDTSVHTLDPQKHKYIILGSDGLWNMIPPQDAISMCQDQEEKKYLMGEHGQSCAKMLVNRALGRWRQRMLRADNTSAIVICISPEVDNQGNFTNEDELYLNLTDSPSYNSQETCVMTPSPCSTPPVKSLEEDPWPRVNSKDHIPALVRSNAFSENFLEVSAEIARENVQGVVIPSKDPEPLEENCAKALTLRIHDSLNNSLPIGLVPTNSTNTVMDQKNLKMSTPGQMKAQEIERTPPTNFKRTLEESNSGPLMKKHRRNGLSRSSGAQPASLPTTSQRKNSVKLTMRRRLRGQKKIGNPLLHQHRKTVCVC
Experiment: RapidFire Mass Spectrometry qHTS Assay for Modulators of WT P53-Induced Phosphatase 1 (WIP1) (AID 1347424)
Settings: WIP1 dephosphorylation of phosphopeptide, RapidFire MS; series mostly up to 63 µM
Source text: Assay Provider (PI): Nathan Coussens Ph. D.
National Center for Advancing Translational Sciences (NCATS), Rockville, MD
National Institute of Health (NIH), Bethesda, Maryland
WT P53-Induced Phosphatase 1 (WIP1) is a member of the magnesium-dependent serine/threonine protein phosphatase (PPM) family and is induced by P53 in response to DNA damage. In several human cancers, the WIP1 protein is overexpressed, which is generally associated with a worse prognosis. Although WIP1 is an attractive therapeutic target, no potent, selective, and bioactive small-molecule modulator with favorable pharmacokinetics has been reported. Phosphatase enzymes are among the most challenging targets for small molecules because of the difficulty of achieving both modulator selectivity and bioavailability. Another major obstacle has been the availability of robust and physiologically relevant phosphatase assays that are suitable for high-throughput screening.
Here, we describe two orthogonal biochemical WIP1 activity assays that utilize phosphopeptides from native WIP1 substrates. We optimized a RapidFire MS assay to quantify the enzymatically dephosphorylated peptide reaction product in a 384-well format. Additionally, a redshifted Rhodamine-PBP fluorescence assay was optimized in a 1,536-well format to enable real-time WIP1 activity measurements through the detection of the orthogonal reaction product, Pi. We validated these two optimized assays by quantitative high-throughput screening against the National Center for Advancing Translational Sciences (NCATS) Pharmaceutical Collection and used secondary assays to confirm and evaluate inhibitors identified in the primary screen.
SEQUENCE No. (e.g., 1, 2, 3, etc.); […] (e.g., Cells, Incubation, Reagent, etc.); VALUE; DESCRIPTION
1; Reagent; 50 uL; dispensed assay buffer: 0.1% formic acid in water (10 uL : 40 uL) solution in column 1
3; Library Compounds; 63 nL; library compounds in DMSO, columns 3-24
4; Control Compounds; 63 nL; DMSO in wells I-P, columns 1-2, GSK830371 (10 uM, final) in wells A-H, column 2
5; Time; 1 hr; incubation
6; Substrate; 2 uL; VEPPL-pS-QETFS (10 uM) in assay buffer, column 2-24
7; Time; 5 min; incubation
8; Reagent; 2 uL; 0.5% formic acid in water, columns 2-24
9; Reagent; 38 uL; VEPPL-S-QETF*S in 0.1% formic acid, columns 2-24
10; Detection; mass spec; RapidFire mass spectrometry
NOTES (numbers refer to sequence above)
1, 2, 6; dispensed reagent in White Nunc 384-well PP microplates (264573); assay buffer: 50 mM Tris-HCl pH 7.5, 30 mM MgCl2, 1 mM TCEP, 0.1 mM EGTA, 75 ug/mL BSA.
2, 6, 8, 9; Dispensed with BioRaptr (Beckman Coulter)
2, 6, 9; Final concentrations: 10 nM WIP1; 2 uM VEPPL-pS-QETFS; 1 uM VEFFL-S-QETF*S
3 & 4; Kalypsys Pintool transfer (Wako USA), Tip wash sequence: water, DMSO, methanol, 20 sec vacuum dry.
5 & 7; incubation at room temperature
10; RapidFire mass spectrometry read using the Agilent RapidFire 360 (Clausse, 2019)
Clausse V, et al. Physiologically relevant orthogonal assay for the discovery of small-molecule modulators of WIP1 […] in high-throughput screens. J Biol Chem. 2019, 294(46): 17654-17668. doi:10.1074/jbc.RA119.010201

Row | Structure (SMILES) | Potency | activity change, negative = inhibition
1 | S=c1[nH]c2ccccc2s1 | inactive | 
2 | CCCSc1ccc2nc(NC(=O)OC)[nH]c2c1 | inactive | 
3 | Cc1c(N)c(=O)n(-c2ccccc2)n1C | inactive | 
4 | O=C(/C=C/c1ccccc1)NCCO | inactive | 
5 | Cc1[nH]cnc1CN1CCc2c(c3ccccc3n2C)C1=O | inactive | 
6 | CN1CC(=O)N/C1=N/C(=O)Nc1cccc(Cl)c1 | inactive | 
7 | CC(=O)c1ccc(OCC(=O)N2CCCCC2)cc1 | inactive | 
8 | COc1cc2c3cc1Oc1cc(ccc1O)C[C@@H]1c4c(cc(OC)c(O)c4Oc4ccc(cc4)C[C@@H]3N(C)CC2)CC[N+]1(C)C | inactive | 
9 | c1ccc2sc(SSc3nc4ccccc4s3)nc2c1 | inactive | 
10 | Cc1ccc(O)c(-n2nc3ccccc3n2)c1 | inactive | 
11 | Nc1ccc([N+](=O)[O-])cc1O | inactive | 
12 | N=C1N=C(N)c2cc3ccccc3cc21 | inactive | 
13 | CC1(C)S[C@@H]2[C@H](NC(=O)[C@H](N)c3ccccc3)C(=O)N2[C@H]1C(=O)O | inactive | 
14 | NCCO | inactive | 
15 | CN(C)c1ccc(C(=C2C=CC(=[N+](C)C)C=C2)c2ccccc2)cc1 | inactive | 
16 | Clc1ccccc1-c1nc(-c2ccncc2)no1 | inactive | 
17 | NC(=O)C(c1ccccc1)(c1ccccc1)[C@@H]1CCN(CCc2ccc3c(c2)CCO3)C1 | inactive | 
18 | CN(C)CCn1nnnc1SCC1=C(C(=O)O)N2C(=O)[C@@H](NC(=O)Cc3csc(N)n3)[C@H]2SC1 | inactive | 
19 | CCCCCCCCCCCC(=O)[O][Sn]([CH2]CCC)([CH2]CCC)[O]C(=O)CCCCCCCCCCC | inactive | 
20 | O=C(O)Cc1ccc2c(c1)C(=O)c1ccccc1CO2 | inactive | 

Row | Structure (SMILES) | Potency | activity change, negative = inhibition
21 | O=C(CS)Nc1ccccc1 | inactive | 
22 | O=c1cc(-c2ccccc2)oc2ccccc12 | inactive | 
23 | Cc1ccc(C(=O)c2ccc(CC(=O)O)n2C)cc1 | inactive | 
24 | C=CCCCCCCCCC(=O)O | inactive | 
25 | CCOC(=O)c1ccccc1O | inactive | 
26 | Cc1nc2ccccc2n1Cc1ccc(Cl)cc1 | inactive | 
27 | CCCOC(=O)c1ccc(O)cc1 | inactive | 
28 | O=C1CN(/N=C/c2ccc([N+](=O)[O-])o2)C(=O)N1 | inactive | 
29 | CCOc1ccc2nc(S(N)(=O)=O)sc2c1 | inactive | 
30 | N=C(N)N | inactive | 
31 | COc1ccnc2c1CCCCC2S(=O)c1nc2ccccc2[nH]1 (stereo not given) | inactive | 
32 | CN1CCN(c2cc3c(nn2)Oc2ccccc2N3C)CC1 | inactive | 
33 | O=c1[nH]c2ccccc2n1CCCN1CCN(C(c2ccccc2)c2ccccc2)CC1 | inactive | 
34 | O=C(O)Cc1cccc(-c2cc(CCCCCCc3ccc(O[C@H]4O[C@H](CO)[C@@H](O)[C@H](O)[C@@H]4O)c(-c4cccc(CC(=O)O)c4)c3)ccc2O[C@H]2O[C@H](CO)[C@@H](O)[C@H](O)[C@@H]2O)c1 |  | -6.57% [at 0.505 µM] (inactive)
35 | COc1cccc2c1C(=O)c1c(O)c3c(c(O)c1C2=O)C[C@@](O)(C(=O)CO)C[C@@H]3O[C@H]1C[C@H](N)[C@H](O[C@@H]2CCCCO2)[C@H](C)O1 | inactive | 
36 | COC(=O)c1nc(Cl)c(Cl)nc1N | inactive | 
37 | Oc1c(Br)cc(Br)c2cccnc12 | inactive | 
38 | CC(C)OC(=O)c1cc(C(=O)OC(C)C)cc([N+](=O)[O-])c1 | inactive | 
39 | Cc1ccc2c(n1)Oc1ccc(C(C)C(=O)OCC(=O)N(C)C)cc1C2 (stereo not given) | inactive | 
40 | CO[C@@]1(NC(=O)Cc2cccs2)C(=O)N2C(C(=O)O)=C(COC(N)=O)CS[C@@H]21 | inactive | 
